This note sets out measurements from PubChem BioAssay (NCI).

Compounds without any hit were thinned out: in the full panel of roughly 83,000, 20% have a hit.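 Cells were grown in 96-well plates and exposed to the test compound at a single concentration for 48 hours; results are reported as percent growth, with values below 10 considered active.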 Active and inactive are the calls of the source.

In this experiment the test system is HL-60(TB) leukemia. The experiment in a line: NCI-60 one-dose screen, 48 h (100 = growth as untreated, 0 = no growth, -100 = all killed). The note with it: 10 µM unless noted. As to the method:
Growth inhibition of the HL-60(TB) human tumor cell line is measured as a screen for anti-cancer activity. Cells are grown in 96 well plates and exposed to the test compound for 48 hours. Compounds are tested at a single concentration, which is 10^-5 M for most compounds. The reported endpoint is percent growth (GI% or GIPRCNT), where numbers from 0 - 100% represent growth inhibition, and numbers from -100% - 0 represent cell death. For example, a value of 40 represents 60% growth inhibition. A value of 0 means no net growth occurred over the course of the experiment. A value of -40 indicates 40% of cells at the beginning of the experiment died by the end of the experiment. A value of -100 means all cells are dead at the end of the experiment.
NCI-60 Human Tumor Cell Lines Screen was performed using the standard one-dose NCI protocol, which is described in more detail at https://dtp.cancer.gov/discovery_development/nci-60/default.htm.
Compounds with GIPRCNT values below 10 were considered active. Activity score was based on GIPRCNT using the following formula: […]
Score is 0 for GIPRCNT values of 100 or above, 50 for GIPRCNT values of 0, and 100 for GIPRCNT values of -100.
For the molecule `COC(=O)[C@@H](C)C[C@H](Cc1ccc(F)cc1)NC(=O)c1csc([C@@H](C[C@H](C(C)C)N(C)C(=O)[C@@H](NC(=O)[C@H]2CCCCN2C)C2CC2)OC(C)=O)n1`, the growth was -35.1% (active).

As for `COC(=O)N[C@H]1CCc2c(Br)c(OC)c(OC)c(OC)c2-c2ccc(SC)c(=O)cc21`, the growth is -43.7% (active).

`O=C1Nc2ccccc2C2c3cccn3-c3ccccc3CN12` (stereo not given): the growth was 44.6% (inactive).

Turning to `CC(CC1CCCCC1)NCc1ccccc1` (stereo not given), the growth was 111% (inactive).

As for `COC(=O)C1OC(Oc2ccc(N(CCCl)CCCl)cc2)C(OC(C)=O)C(OC(C)=O)C1OC(C)=O` (stereo not given), the growth was 40.1% (inactive).

On to `C=CCn1cc(C=C2C(=O)N(C)C(=O)N(C)C2=O)c2ccccc21`, for which the growth is 121% (inactive).

Consider `c1ccc(COc2ccc3[nH]cc(CCN(Cc4ccccc4)Cc4ccccc4)c3c2)cc1`, for which the growth is 91.8% (inactive).

In the case of `COC(=O)[C@@H](C)C[C@H](Cc1ccc(F)cc1)NC(=O)c1csc([C@@H](C[C@H](C(C)C)N(C)C(=O)[C@@H](NC(=O)[C@H]2CCCCN2C)C(C)C)OC(C)=O)n1`, the growth is -37.5% (active).

For the molecule `CC1(C)[C@H](O)[C@H](F)C[C@@]2(C)Oc3ccc(C(=O)Nc4ccc5c(c4)NC(=O)C54CCN(CCCCC#N)CC4)cc3C[C@H]12`, the growth is 30.5% (inactive).

As for `COC(=O)[C@@]1(C)CC[C@]2(C)CC[C@]3(C)C4=CC(=O)c5c(cc(O)c(O)c5C)[C@]4(C)CC[C@@]3(C)[C@@H]2C1`, the growth is 38.4% (inactive).

For the molecule `CC[C@H](C)[C@H](NC(=O)C12C3C4C1C1C2C3C41NC)C(=O)N(C)[C@H](C[C@@H](OC(C)=O)c1nc(C(=O)N[C@@H](Cc2ccccc2)C[C@H](C)C(=O)OC)cs1)C(C)C` (stereo not given in full), the growth is -14.6% (active).

For the molecule `O=C([O][Hg][c]1ccccc1)c1ccccc1`, the growth is -53.5% (active).

As for `OCc1ccc2c(c1)OCO2`, the growth is 96.1% (inactive).

In the case of `CC1(C)N=C(N)N=C(N)N1c1ccc(CCCCc2ccc(Cl)c(S(=O)(=O)F)c2)c(Cl)c1`, the growth is -43.9% (active).

As to `CC1=C([Te]c2ccc(O)cc2)C(=O)c2ccccc2C1=O`, the growth is -38% (active).

For `CN1CCC(c2c[nH]c3ccccc23)C1` (stereo not given), the growth is 104% (inactive).

Take `Fc1ccc(C2=CCNCC2)cc1`: the growth was 109% (inactive).

`COC(=O)C12CC(NC(=O)c3csc([C@@H](C[C@H](C(C)C)N(C)C(=O)[C@@H](NC(=O)[C@H]4CCCCN4C)C4CC4)OC(C)=O)n3)(C1)C2`: the growth was -44% (active).

Turning to `CC(C)[C@@H]1NC(=O)[C@]2(C)CSC(=N2)c2csc(n2)CNC(=O)C[C@@H](/C=C/CCS)OC1=O`, the growth was 8.48% (active).

For `COc1cccc(/C=C/[N+](=O)[O-])c1`, the growth was 17.4% (inactive).

For the molecule `COC1OC(CO)C(O)C(O)[CH]1[Hg][O]C(C)=O` (stereo not given), the growth is 94.6% (inactive).

`COC(=O)[C@@H](C[C@H](Cc1ccccc1)NC(=O)c1csc([C@@H](C[C@H](C(C)C)N(C)C(=O)[C@@H](NC(=O)[C@H]2CCCCN2C)C(C)C)OC(C)=O)n1)NC(=O)OCc1ccccc1`: the growth was -40.2% [9.5 µM] (active).

Consider `C/C(=C\c1ccn(-c2ccc(N)c(F)c2)n1)[C@@H]1C[C@@H]2O[C@]2(C)CCC[C@H](C)[C@H](O)[C@@H](C)C(=O)C(C)(C)[C@@H](O)CC(=O)O1`, for which the growth was 5.44% (active).

As to `O=C(Nc1ccc(Br)cc1)c1cc(Br)cc(Br)c1O`, the growth was 84.3% (inactive).

On to `CC(=O)ONc1ccc([N+](=O)[O-])c(C(F)(F)F)c1`, for which the growth was 90% (inactive).

For the molecule `NC(=O)C(Br)c1ccccc1` (stereo not given), the growth was 97.7% (inactive).

As to `O=[N+]([O-])c1ccc([Se]C2CCCCC2Cl)c([N+](=O)[O-])c1` (stereo not given), the growth was 78.8% (inactive).

In the case of `COC(=O)[C@H](Cc1ccccc1)NC(=O)c1csc([C@@H](C[C@H](C(C)C)N(C)C(=O)[C@@H](NC(=O)[C@H]2CCCCN2C)C2CC2)OC(C)=O)n1`, the growth was -43.1% (active).

With `CCOC(=O)CCN(C)C1=Nc2ccc(Cl)cc2C(c2ccccc2)=[N+]([O-])C1`, the growth is 91.3% (inactive).

As for `Cc1cc(NC(=O)NCc2ccc(N3C(N)=NC(N)=NC3(C)C)cc2)ccc1S(=O)(=O)F`, the growth was 24.7% (inactive).

Turning to `COc1cc(/C=C\c2cc(OC)c(OC)c(OC)c2)cc(NS(=O)(=O)c2cccc(Cl)c2)c1OC`, the growth was 4.54% (active).

On to `COc1cc2c(cc1OCCCn1c(-c3ccccn3)nc3ccccc31)N=C[C@@H]1CCCN1C2=O`, for which the growth is -21.7% (active).

Take `C#Cc1ccc2c(c1)C(c1ccccc1F)=NCC(=O)N2C`: the growth is 10.2% (inactive).

In the case of `O=NNc1ccccn1`, the growth was 73.8% (inactive).

As to `Brc1ccc2c(c1)c(-c1nc(-c3c[nH]c4ncccc34)cs1)cn2CCN1CCCCC1`, the growth was 66% (inactive).

As for `CC[C@H](C)[C@H](NC(=O)C12C3C4C1C1C2C3C41NC(C)=O)C(=O)N(C)[C@H](C[C@@H](OC(C)=O)c1nc(C(=O)N[C@@H](Cc2ccccc2)C[C@H](C)C(=O)OC)cs1)C(C)C` (stereo not given in full), the growth was -13.3% (active).

On to `O=C1NC(=O)C(=Cc2ccc(OCCCCC3CCCCC3)c(Cl)c2)C(=O)N1`, for which the growth was 92.8% (inactive).

In the case of `CC(=O)O[C@@H]1CC[C@]2(C)[C@H]3CC[C@]4(C)C(=O)CC[C@H]4[C@@H]3C[C@@H]3SC(N)=N[C@@]32C1`, the growth is 44.5% (inactive).

`CC(=O)O[C@H]1CC[C@@]2(C)C(=CC[C@H]3[C@@H]4C[C@@H](N5CC5)[C@H](C(C)=O)[C@@]4(C)CC[C@@H]32)C1`: the growth was 92.4% (inactive).

As for `CCC(=O)Nc1ccc(Cl)c(Cl)c1`, the growth is 92.4% (inactive).
